From PubChem
An excerpt weighted towards active compounds, which were near 5.7% of everything screened.
hcDAF12 agonist: H. contortus DAF-12 nuclear receptor activators, primary screen, cell-based, luminescence, HEK293, lit1-tk-luc reporter. HEK293 hcDAF-12 lit1-tk-luc reporter; 0% DMSO, 100% Δ7-dafachronic acid. activation, % at 6.8 µM. 370,000 tested, 1.4% active;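 active = activation above the mean of all tested compounds plus 3 SD, cut at about 5.5% in these data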;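 note: 100% = response to 3 µM Δ7-dafachronic acid high control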
hgDAF-12 ag: H. glycines DAF-12 receptor agonists, primary screen, cell-based, luminescence, HEK293, GAL4 fusion, UAS-luciferase; Nuclear hormone receptor DAF-12 (Heterodera glycines), GAL4 fusion; HEK293 GAL4-hgDAF12 UAS-luciferase reporter, agonist luminescence; normalized to butyrate control; activation, % at 6.8 µM; 370,000 tested, 1.8% active; AID 687014, 2013;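 active = activation above a cutoff set at the mean of all screened compounds plus 3 SD, cut at about 10% in these data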;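 note: 0% = DMSO wells and 100% = sodium butyrate wells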
DAX1 inh-1: DAX1 (NR0B1) inhibitors, primary screen, cell-based, HEK293, Gal4-DAX1, luciferase luminescence | AID 504766, 2011 | 340,000 tested, 0.99% active | Nuclear receptor subfamily 0 group B member 1 (Homo sapiens), P51843 | inhibition, % at 6.75 µM | HEK293 Gal4-DAX1 luciferase reporter;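 active = inhibition above the mean over all tested compounds plus 3 SD, cut at about 4.2% in these data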;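 note: 0% = DAX1-transfected cells with DMSO and 100% = empty-vector control cells with DMSO; inhibition shows as a rise in luminescence from relieved DAX1 repression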
DAX1 inh-2: DAX1 (NR0B1) inhibitors on StAR promoter, primary screen, cell-based, luminescence, SF-1 (NR5A1), full-length DAX-1 | HEK293T StAR-luciferase reporter, SF-1/DAX-1 repression relief | inhibition, % at 6.8 µM | 370,000 tested, 1.1% active;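 active = inhibition above the mean over all tested compounds plus 3 SD, cut at about 3.6% in these data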;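 note: 0% = DAX-1 cells with DMSO and 100% = cells lacking DAX-1 with DMSO; higher inhibition means more luminescence from relief of DAX-1 repression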
ssDAF-12 act: S. stercoralis DAF-12 nuclear receptor activators, primary screen, cell-based, luminescence, HEK293, GRIP1 co-expression, lit1-tk-luc; Nuclear hormone receptor DAF-12 (Strongyloides stercoralis); HEK293 ssDAF-12/GRIP1 lit1-tk-luc reporter; % of 3 µM dafachronic acid response; activation, % at 6.8 µM; 370,000 tested, 1% active;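 active = activation above the mean over all tested compounds plus 3 SD, cut at about 0.9% in these data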;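 note: 0% = DMSO-only wells and 100% = 3 µM delta7-dafachronic acid wells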
AHR activator: AHR activators, primary screen, cell-based, luminescence, luciferase reporter, human. Aryl hydrocarbon receptor (Homo sapiens), P35869. AHR-responsive luciferase reporter cells. activation, % at 5 µM. 320,000 tested, 2.5% active. AID 2796, 2010; in the data active = activation above about 47%;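 note: 0% = vehicle wells and 100% = reference agonist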
Target sequence (P35869 whole entry, looked up): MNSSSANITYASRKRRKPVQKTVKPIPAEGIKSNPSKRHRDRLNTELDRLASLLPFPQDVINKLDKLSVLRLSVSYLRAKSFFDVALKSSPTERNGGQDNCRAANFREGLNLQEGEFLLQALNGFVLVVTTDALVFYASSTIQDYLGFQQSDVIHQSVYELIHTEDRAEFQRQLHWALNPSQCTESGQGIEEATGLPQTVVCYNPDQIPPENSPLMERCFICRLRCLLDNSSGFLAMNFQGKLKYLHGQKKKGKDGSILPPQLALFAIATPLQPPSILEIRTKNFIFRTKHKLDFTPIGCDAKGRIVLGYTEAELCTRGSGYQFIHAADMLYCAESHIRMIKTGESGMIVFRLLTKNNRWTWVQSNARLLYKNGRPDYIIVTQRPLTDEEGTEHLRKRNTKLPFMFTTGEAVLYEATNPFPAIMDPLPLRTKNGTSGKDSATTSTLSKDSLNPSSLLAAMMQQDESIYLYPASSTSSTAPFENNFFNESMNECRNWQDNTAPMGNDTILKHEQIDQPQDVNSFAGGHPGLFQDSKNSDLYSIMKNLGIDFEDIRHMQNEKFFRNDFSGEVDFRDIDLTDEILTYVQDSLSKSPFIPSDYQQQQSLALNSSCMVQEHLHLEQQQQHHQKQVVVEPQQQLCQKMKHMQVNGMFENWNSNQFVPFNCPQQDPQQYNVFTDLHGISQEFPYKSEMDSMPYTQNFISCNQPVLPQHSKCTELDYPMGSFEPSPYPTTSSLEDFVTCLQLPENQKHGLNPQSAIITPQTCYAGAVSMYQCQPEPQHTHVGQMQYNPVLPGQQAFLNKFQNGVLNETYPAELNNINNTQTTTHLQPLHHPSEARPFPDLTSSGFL
DAX1 conf: DAX1 (NR0B1) inhibitors relieving SF-1 repression, confirmation, cell-based, luminescence, HEK293T, full-length DAX-1, SF-1 activated StAR promoter | HEK293T StAR-promoter luciferase reporter, SF-1/DAX-1 repression | inhibition, % at 6.8 µM | 2,400 tested, 87% active | shares compounds with DAX1 inh-2;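 active = inhibition above the average of every tested compound plus 3 SD, cut at about 3.8% in these data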;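 note: 0% = DAX-1 cells with DMSO and 100% = no DAX-1 control cells with DMSO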
SF1 AF2mut Luc: StAR reporter signal changes without DAX1, counter-screen for DAX1 inhibitor project, cell-based, luminescence, AF-2 mutant SF-1, transactivation; shares compounds with DAX1 inh-2; HEK293 StAR-luciferase, SF-1 AF2 mutant; inhibition, % at 6.8 µM; 2,400 tested, 78% active;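 active = inhibition above the mean of all tested compounds plus 3 SD, cut at about 3% in these data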;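 note: 0% = DAX-1 transfected cells with DMSO and 100% = cells without DAX-1 with DMSO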
LXRb hcDAF ctr: LXR agonists, Gal4 luciferase reporter, confirmation, counter-screen for hcDAF-12 agonist project, cell-based, luminescence, HEK293, H. contortus campaign | 3,400 tested, under 10 active | activation, % at 6.8 µM | AID 743027, 2013 | shares compounds with hcDAF12 agonist | HEK293 Gal4-LXR tk-luc reporter, 24 h; normalized: DMSO 0%, positive control 100%;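 active = mean percent activation of the reporter above a cutoff set as the average over tested compounds plus their standard deviation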
hcDAF12 ag: H. contortus DAF-12 receptor agonists, confirmation, cell-based, luminescence, HEK293, lit1-tk-luc, triplicate; shares compounds with hcDAF12 agonist; HEK293 hcDAF-12 lit1-tk-luc reporter; % of Δ7-dafachronic acid response; activation, % at 6.8 µM; 3,400 tested, 61% active; AID 743032, 2013;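 active = mean activation across triplicate tests above the threshold derived from the earlier primary screen, cut at about 5.5% in these data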;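 note: 0% = DMSO only wells and 100% = 3 µM Δ7-dafachronic acid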
hgDAF12 conf: H. glycines DAF-12 receptor agonists, confirmation, cell-based, luminescence, HEK293, GAL4-LBD fusion. AID 743050, 2013. 3,300 tested, 80% active. HEK293 GAL4-hgDAF12 luciferase reporter, agonist mode; percent of butyrate response. activation, % at 6.8 µM. shares compounds with hgDAF-12 ag;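 active = mean activation over triplicate wells above the hit cutoff derived from the earlier primary screen, cut at about 11% in these data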;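 note: 0% = DMSO low control and 100% = 2 mM sodium butyrate high control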
LXR ag 2: LXR agonists, Gal4 luciferase reporter, confirmation, counter-screen for hgDAF-12 agonist project, cell-based, luminescence, HEK293, H. glycines campaign; shares compounds with hgDAF-12 ag; 24 h; activation, % at 6.8 µM; 3,300 tested, under 10 active;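 active = mean activation of the triplicate above a set limit carried over from the primary screen, none filed active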
Active calls of the source: *; . = no result given.

SMILES	hcDAF12 agonist	hgDAF-12 ag	DAX1 inh-1	DAX1 inh-2	ssDAF-12 act	AHR activator	DAX1 conf	SF1 AF2mut Luc	hgDAF12 conf	LXR ag 2	others
COc1cccc(-c2c[nH]c(=O)[nH]c2=O)c1	-0.2	1.9	2.3	0.8	-0.8	3.4	.	.	.	.
Cc1ccccc1C(=O)Nc1nnc(-c2ccco2)s1	9.4*	16.1*	-0.9	5.2*	1.1*	-8.1	9.0*	4.1*	12.2*	0.7	LXRb hcDAF ctr=1.4;hcDAF12 ag=8.2*
O=CN1CCCN(Cc2nc(-c3cccc(Cl)c3)no2)CC1	1.3	5.7	1.2	0.2	-1.8	2.3	.	.	.	.
CCC(C(=O)Nc1c(C)cccc1C)n1c(-c2cnc(C)cn2)nc2ccccc21 (stereo not given)	0.0	-2.3	.	-1.0	-0.7	.	.	.	.	.
CCOc1cc(C2NC(=O)NC(c3ccccc3)=C2C(=O)c2ccccc2)c(Br)cc1OCC(=O)O (stereo not given)	-1.2	-0.9	3.6	-0.1	-0.9	-3.5	.	.	.	.
COc1ccc(NS(=O)(=O)c2ccc(/C=C/C(=O)O)cc2)cc1S(=O)(=O)N1CCOCC1	2.1	3.3	-0.2	0.7	-0.9	0.8	.	.	.	.
CC1CCN(c2nc3ccc(C(=O)NCCCN4CCCCC4C)cc3s2)CC1 (stereo not given)	4.0	14.7*	-2.3	7.2*	1.6*	-9.5	11.9*	7.1*	15.1*	0.9
CSCc1ccc(C(=O)NC(C)c2cnn(-c3ccccn3)c2C)o1 (stereo not given)	4.1	1.4	-0.4	0.1	-1.0	2.5	.	.	.	.
COc1ccc2oc(-c3ccccc3)cc(=O)c2c1	7.6*	13.5*	.	5.8*	1.1*	.	13.2*	5.4*	16.1*	1.4	LXRb hcDAF ctr=1.8;hcDAF12 ag=8.5*
O=C(Nc1ccccc1)OCCc1ccccn1	4.0	13.9*	5.8*	9.3*	-0.8	.	7.4*	4.2*	11.2*	0.6
CC(C)c1ccc(/C=C/C(=O)Nc2nncs2)cc1	12.8*	18.9*	-0.3	5.5*	0.7	36.0	13.8*	4.8*	18.4*	1.4	LXRb hcDAF ctr=2.2;hcDAF12 ag=6.3*
COc1ccc(-c2cn3cccc(C)c3n2)cc1F	7.9*	18.2*	1.6	5.0*	1.0*	69.8*	13.6*	9.0*	16.4*	1.0	LXRb hcDAF ctr=0.9;hcDAF12 ag=5.5
COC(=O)CC#C[C@H](C)[C@@H](NS(=O)(=O)c1ccc([N+](=O)[O-])cc1)C(C)(C)C	-0.1	1.3	.	1.1	-1.2	.	.	.	.	.
CCN(C(=O)CSc1nc2n[nH]c(C)c2c(=N)n1-c1ccc(Cl)c(C)c1)c1cccc(C)c1	1.4	1.5	0.3	-2.5	-1.0	24.3	.	.	.	.
CC1CCCN(C(=O)Cn2c(=O)oc3cc(S(=O)(=O)N4CCCCC4)ccc32)C1 (stereo not given)	-0.2	-1.0	1.6	2.1	-0.7	2.6	.	.	.	.
COc1ccc2c(=O)c(-c3ccccc3)coc2c1	6.8*	20.8*	1.8	6.2*	-0.3	0.3	12.5*	8.2*	16.9*	0.8	LXRb hcDAF ctr=1.4;hcDAF12 ag=4.9
Cc1ccc(NC(=O)CCC(=O)N2CCC(C)CC2)c([N+](=O)[O-])c1	-0.8	0.0	-0.1	0.7	-1.1	4.2	.	.	.	.
COc1ccccc1C(=O)Nc1nnc(-c2ccco2)s1	15.3*	18.8*	4.5*	8.4*	2.0*	30.5	11.9*	9.0*	21.3*	1.1	LXRb hcDAF ctr=1.5;hcDAF12 ag=14.1*
COc1ccc(-c2cn3cc(C)ccc3n2)cc1OC	4.3	19.0*	-0.7	4.9*	0.1	-22.2	12.2*	6.6*	17.6*	1.1
Cc1cccc(C)c1NC(=O)C1(C)CN(S(C)(=O)=O)CC(=O)N1CCc1ccccc1F (stereo not given)	-2.5	-1.2	.	-0.6	-1.1	.	.	.	.	.
CCn1nc(C)c(CN2CCC(C(=O)Nc3cccc(-c4cccc(Cl)c4)c3)CC2)c1C	0.9	1.3	-0.8	3.0	-0.9	3.1	.	.	.	.
O=S1(=O)CC(c2ccccc2)=NN=C(c2ccccc2)C1	9.5*	16.6*	3.1	7.6*	1.5*	.	11.1*	3.9*	15.5*	1.0	LXRb hcDAF ctr=1.3;hcDAF12 ag=8.5*
CC(=O)Nc1ccc(N2C(C(C)=O)=NN(c3ccccc3)C2c2cccs2)cc1 (stereo not given)	-1.1	3.2	0.3	-0.2	-1.8	3.0	.	.	.	.
Fc1ccccc1SCc1nnc(-c2ccccc2Br)o1	4.7	14.3*	0.4	6.5*	0.2	-3.9	16.3*	7.3*	20.0*	1.1
CC(=O)OC[C@H]1O[C@H](C#Cc2ccc(C(C)(C)C)cc2)C=C[C@H]1OC(=O)Nc1ccccc1	-0.1	2.9	.	0.4	-1.2	.	.	.	.	.
O=C(/C=C/c1ccccc1)C1=C(O)C(=O)N(CCO)C1c1ccccc1[N+](=O)[O-] (stereo not given)	3.7	2.5	-1.0	0.8	0.9	24.6	.	.	.	.
COc1ccc(-c2cc(=O)c3cc(OC)ccc3o2)cc1	8.1*	19.9*	3.3	9.0*	0.1	0.8	9.7*	1.0	20.0*	1.4	LXRb hcDAF ctr=1.9;hcDAF12 ag=7.2*
Cc1cccc(-c2cc(C(=O)NCc3ccccn3)c3ccccc3n2)c1	1.4	1.1	0.5	-1.3	-1.4	16.9	.	.	.	.
